Data: ChEMBL document CHEMBL3988442, “University of Dundee, Small-Polar-MMV Screening Library” (2021)
The campaign covered roughly 85,000 compounds. About 440 (0.52%) showed an effect of 50% or more. This is one part of a sample in which strong results are shown more often than they occur.

Assay: In vitro enzyme assay to detect hydrolysis of chlorophenol red-beta-D-[…] directly proportional to the number of Toxoplasma stably expressing beta-galactosidase
Assay type: functional, organism-based, Toxoplasma gondii
Set-up: scale not given: in the data most compounds retested in dose-response had high values

| Structure (SMILES) | Percent Effect (50 µM) [%] | Percent Effect (10 µM) [%] |
| --- | --- | --- |
| Cc1n[nH]/c(=N\C(=O)c2csc(NC3CC3)n2)s1 | 37.81 | – |
| NCCC(=O)N1CCCC(CCc2ccc(F)cc2)C1 (stereo not given) | 62.64 | – |
| Cn1nnc2c1C(COCC1CC1)CN(C(=O)Cc1cccs1)C2 (stereo not given) | – | 56.28 |
| Cn1cc(C(N)=O)c(NCc2ccc(F)c(C#N)c2)n1 | -8.67 | – |
| COc1ccc(-c2cc(CNc3ncnc4c3CCNCC4)no2)cc1 | – | 5.898 |
| N#Cc1cccnc1NCC1COc2ccccc2O1 (stereo not given) | -5.408 | – |
| O=C(CN1CCCCC1)N1CCCCC1 | 1.789 | – |
| CCc1ccc(CN2CCOCC(CO)C2)nc1 (stereo not given) | 13.26 | – |
| CC(=O)NCc1ccc(C(C)=O)s1 | 3.848 | – |
| CCC(C)C(=O)Nc1nccs1 (stereo not given) | -54.41 | – |
| COc1ccccc1C(=O)N1CCN(C2CC2)C(=O)C1 | -3.275 | – |
| O=C(OCCOc1cccnc1)C1CC1 | 43.8 | – |
| COCC(NC(=O)CNc1ccccc1)C(C)C (stereo not given) | 18.12 | – |
| O=C(c1ccco1)N1CCC(N2CCCC2)CC1 | -19.12 | – |
| Cc1nn(C)c(C)c1CC(=O)NCCc1ccccn1 | -1.397 | – |
| Cc1cc(C(=O)Nc2ccc3c(c2)CC(=O)N3)c(C)o1 | 62.73 | – |
| OCCNCCNCc1ccc(-c2cccc(Cl)c2)o1 | 71.47 | – |
| COc1ccc(CC#N)cc1S(C)(=O)=O | 54.15 | – |
| NCC(C(=O)N1CCC2(CCC2)C1)c1ccccc1 (stereo not given) | 20.55 | – |
| CC(=O)N1CCN(c2nccn2C)CC1 | 15.57 | – |
| CCc1nc2ccccc2c(=O)n1CC1(O)CCN(C(=O)C2CC2)CC1.Cl | – | 0.3648 |
| Cc1oc(-c2ccoc2)nc1CN1CCCCC1CCc1ccccc1 (stereo not given) | – | -14.19 |
| CC(C)CCC(=O)N1CCC(C)(CO)C1 (stereo not given) | 58.28 | – |
| Cn1cc(NC(=O)CCc2ccccn2)cn1 | -11.54 | – |
| CSc1ccccc1C(=O)NCCSc1nnnn1C | -10.69 | – |
| CC(C)(O)CCN1CCC(NC(=O)C2CCC2)CC1 | 0.697 | – |
| Cn1ncc(C(=O)N2CCOCC2)c1Cl | – | 29.02 |

| Structure (SMILES) | Percent Effect (50 µM) [%] | Percent Effect (10 µM) [%] |
| --- | --- | --- |
| COCCCNc1cc(C)nn2cnnc12 | – | 36.97 |
| CN1C(=O)[C@H]2CN(Cc3cccc(Cl)c3F)C[C@H]2C1=O | -8.035 | – |
| NCCOCC1CCCO1 (stereo not given) | -7.088 | – |
| NCc1cc2c([nH]c1=O)CCC2 | 5.937 | – |
| O=C(CSCC(=O)NC1CC1)Nc1ccccc1 | 16.41 | – |
| CS(=O)(=O)c1cc(Cl)cc(CN)c1 | -21.93 | – |
| CCCc1nnc(NCc2cccnc2)o1 | -5.41 | – |
| O[C@@H]1CCC[C@H]1n1cccn1 | 27.87 | – |
| O=C(NCCc1ccccc1F)C1CCNCC1 | -5.827 | – |
| CCCn1ccnc1CNC(=O)CCC(=O)N(C)C | -10.54 | – |
| COC(=O)Nc1nc2c(s1)CN(C(=O)NCc1cccs1)CC2 | – | 1.645 |
| N#Cc1ccc(CN)c(F)c1 | 29.17 | – |
| CC(=O)Nc1ncc(S(=O)(=O)Nc2cccc(F)c2)s1 | – | 67.14 |
| Cc1cc(C)n(CCC(=O)NCc2ccccn2)n1 | -3.878 | – |
| Cc1csc(CCNC(=O)CSCC#N)n1 | -3.488 | – |
| O=C(CCCn1cccn1)N[C@H]1C[C@@H]2OCC[C@H]12 | 16.13 | – |
| Cc1ccc(S(=O)(=O)N2CCNC(=O)C2)cc1C(N)=O | 3.593 | – |
| O=C1CCCCN1c1ccc(S(=O)(=O)NC2CC2)cc1 | 98.35 | – |
| Cc1cccc(NC(=O)NC2CCN(C)CC2)c1 | -9.939 | – |
| Cc1nc(N2CCN(C(=O)c3ccco3)CC2)c2c(n1)c(C)nn2C | – | 56.5 |
| Cc1cccc(CNC(=O)C2CCCCC(=O)N2)c1 (stereo not given) | -7.628 | – |
| CCOc1ncccc1C(=O)NCC1CCCN1CC (stereo not given) | -0.459 | – |
| CN(C)CCCNCCC(Cc1ccccc1)C1CCOC(C)(C)C1.O=C(O)C(=O)O (stereo not given) | – | 77.21 |
| Cc1ncc(CN2CCCC2)c2cc(C(=O)c3ccc(Br)cc3)oc12.Cl | – | 24.27 |
| O=C(c1ccc2c(c1)OCCCO2)N1CCCC(n2ccnc2)C1 (stereo not given) | – | -11.97 |
| CC(=O)NC(C)C(=O)Nc1ccc2ccccc2c1 (stereo not given) | -30.81 | – |
| N[C@H]1CN(CC(=O)N2CCCCC2)C[C@@H]1C1CC1 | 3.394 | – |

| Structure (SMILES) | Percent Effect (50 µM) [%] | Percent Effect (10 µM) [%] |
| --- | --- | --- |
| O=C(NC1CCCc2[nH]c(=O)ccc21)c1cc(Br)c[nH]1 (stereo not given) | 33.46 | – |
| CN1Cc2ccccc2CC1=O | -6.86 | – |
| CNC(=O)CN(C)C(=O)CCc1ccc(Br)cc1F | 0.9597 | – |
| CSCC[C@H](N)C(=O)N(C)Cc1ncc(Cl)n1C | -3.024 | – |
| Nc1n[nH]c(SCc2ccc3c(c2)OCCO3)n1 | 48.58 | – |
| CC(=O)c1ccc(C(=O)NCCCOC(C)c2ccccc2)s1 (stereo not given) | – | -2.061 |
| CCN1CCN(c2nnc(-c3ccccn3)s2)CC1 | 1.346 | – |
| CCc1nc(NCC(=O)N2CCOCC2)c2c(n1)c(C)nn2CC | – | -2.271 |
| CCCC(=O)N1CCN(C(=O)NCC)CC1 | 54.38 | – |
| Cc1ccc(-c2cc(C(=O)NCCC3=CCCCC3)[nH]n2)o1 | – | 28.69 |
| O=S(=O)(CCN1CCC(CO)CC1)c1ccccc1 | -26.81 | – |
| O=C(NCc1ccnc(NC2CC2)c1)C1CCCCC1 | 17 | – |
| CN(CCN1CCCC1=O)C(=O)c1ncccc1Br | -6.361 | – |
| CCC1(CN)OCCc2ccccc21 (stereo not given) | 4.501 | – |
| CC(C)COCCC(=O)Nc1nccs1 | 97.25 | – |
| Cc1ccc(-c2cc(CNc3ncnc4c3CCNCC4)no2)cc1 | – | 59.71 |
| COC(=O)c1ccc2c(-c3ccnc(NCCO)n3)c[nH]c2c1 | – | 29.45 |
| COCCc1noc(C2CNC2)n1 | -4.923 | – |
| CCOC(=O)c1sc(O)nc1C | -0.2183 | – |
| Cc1ccc(C(=O)COC(=O)c2cccnc2N)cc1 | -8.374 | – |
| COCC(C)(O)C(F)(F)F (stereo not given) | 7.186 | – |
| O=C(N1CCC(Oc2ccncc2)C1)C1(c2cccc(F)c2)CC1 (stereo not given) | – | 4.06 |
| COC[C@@H]1CCC[C@]12CN(Cc1ccco1)CCO2.O=C(O)C(F)(F)F | – | -8.533 |
| COC(=O)c1cnc(OC)cn1 | 10.7 | – |
| CN(Cc1cccnc1)C(=O)c1cccc(Cl)c1 | 11.97 | – |
| OCCNc1nc2ccccc2s1 | 92.76 | – |
